Assay results taken from PubChem BioAssay (NCI).
About 79,000 compounds went through this panel and 15% of them were active in at least one assay; those are over-represented in the sample as a whole. Active and inactive are the calls of the source. No stated cut-off is given here; in the data, active means growth inhibition above about 70%; inactive means the rest. *1 amine or outer side, *2 acyl side, *3 side chain or, on linkers, in order; H or OH if unused. Where a SMILES comes first, the peptide text is derived from it. Bridges are numbered along the chain shown (N, C = ends). Roman numbers before positions name the chains, in order. [ ]: non-standard residue; d: D form. Actinocin(9to1) = Cc1c2oc3c(C)ccc(C(=O)[*:1])c3nc-2c(C(=O)[*:2])c(N)c1=O; NMeT = CN[CH](C(=O)O)[CH](C)O; Sar = CNCC(=O)O

How the values were obtained:
[1] = NCI Yeast Anticancer Drug Screen. Data for the rad50 strain (AID 155);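 further: 0% = growth of vehicle-only cultures of the same strain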; details: S. cerevisiae rad50 strain growth inhibition; at 50.0 µM; hits give high values
Outline: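 Genetically altered yeast (DNA repair pathway); compound treatment; growth inhibition vs vehicle ctrl.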

[2] = NCI Yeast Anticancer Drug Screen. Data for the mec2-1 strain (AID 157); details: S. cerevisiae mec2-1 strain, at 50.0 µM, hits give high values
Outline: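 Readout is yeast growth inhibition, normalised to vehicle-treated controls, in the mec2-1 strain exposed to compound.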

[3] = NCI Yeast Anticancer Drug Screen. Data for the sgs1 mgt1 strain (AID 161);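 further: 0% = growth of cultures given vehicle only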; details: S. cerevisiae sgs1 mgt1 strain, at 50.0 µM, hits give high values
Outline: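 Percent growth inhibition was derived by comparing compound-exposed mutant yeast with vehicle-exposed cultures. The strain carries alterations in DNA damage repair.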

[4] = NCI Yeast Anticancer Drug Screen. Data for the cln2 rad14 strain (AID 165);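 further: 0% = growth equal to vehicle treated cultures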; details: S. cerevisiae cln2 rad14 strain, at 50.0 µM, hits give high values
Outline: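 Relative to vehicle controls, growth inhibition of compound-treated cln2 rad14 yeast was recorded.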

[5] = NCI Yeast Anticancer Drug Screen. Data for the bub3 strain (AID 167); details: S. cerevisiae bub3 mutant strain, at 50.0 µM, hits give high values
Outline: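 Yeast carrying a defined mutation is treated with each compound, and growth is compared with that of vehicle-exposed cells to give inhibition.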

[6] = NCI Yeast Anticancer Drug Screen. Data for the mlh1 rad18 strain (AID 175); details: S. cerevisiae mlh1 rad18 strain growth inhibition; at 50.0 µM; hits give high values
Outline: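 Test agents were incubated with a yeast strain of defined genotype (DNA damage repair defect). Inhibition of growth was derived by comparison with vehicle-exposed cultures.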

Measured: growth inhibition

CCC1(C)OCC(C)(C)C(C(C)C)O1 (stereo not drawn)
inactive: [1] -13.7% | [2] 3% | [3] -17.4% | [4] -62.5% | [5] -39.6% | [6] -14.6%

N#CC(c1cnc2ccccc2n1)c1cccc2ccccc12 (stereo not drawn)
inactive: [1] -0.3% | [2] 5.9% | [3] 1% | [4] -5.75% | [5] -5.3% | [6] 13%

COc1cc(-c2cc(=O)c3cc4c(=O)cc(-c5cc(OC)c(OC)c(OC)c5)oc4cc3o2)cc(OC)c1OC
inactive: [1] -11.2% | [2] 1.25% | [3] 11.2% | [4] -75% | [5] -7.7% | [6] -5%

Cc1ccc(S(=O)(=O)N2N=C(c3ccccc3)CC2c2ccccc2)cc1 (stereo not drawn)
active: [1] 83.1% | [2] 87.1% | [3] 88.4% | [4] 81% | [5] 82% | [6] 91%

Clc1ccc(-c2nc3ccccc3cc2N2CCCCC2)cc1
inactive: [1] 26.4% | [2] 1.45% | [3] 12.3% | [4] -38.5% | [5] -1.15% | [6] -7.7%

CCCCCCCCCCCCCCCC/C(=C\c1ccc2ccccc2c1)[N+](=O)[O-]
inactive: [1] -29.2% | [2] -10.7% | [3] -24.6% | [4] -38.3% | [5] -1.75% | [6] -10%

O=c1[nH]c(Nc2ccccc2)nc2c1ncn2CC(O)CSCCO (stereo not drawn)
inactive: [1] 16.1% | [2] 13.2% | [3] 26.7% | [4] 8.45% | [5] 10.4% | [6] -27.4%

CN(C)[C@@H]1C(=O)C(C(=O)NCN2CCN(C(=N)N=C(N)N)CC2)=C(O)[C@@]2(O)C(=O)C3=C(O)c4c(O)cccc4[C@@](C)(O)[C@H]3C[C@@H]12
inactive: [1] -0.05% | [2] 1.65% | [3] -3.2% | [4] 14.2% | [5] 10.7% | [6] -5%

C=C(C)C(CCC)(C(=O)OCC)C(=O)OCC
inactive: [1] 3.05% | [2] -9.15% | [3] 12.6% | [4] -4.3% | [5] -13.2% | [6] -14.1%

COC1OC(=O)c2ccccc21 (stereo not drawn)
inactive: [1] 12.2% | [2] -16.2% | [3] -2.1% | [4] -0.7% | [5] -2.45% | [6] 12.8%

COC(=O)c1cc2c(n1S(=O)(=O)c1ccc(C)cc1)C(=O)C(=O)c1[nH]cc(C(=O)OCc3ccccc3)c1-2
inactive: [1] 0.6% | [2] 3.7% | [3] 20.6% | [4] 8.9% | [5] 14% | [6] 13.5%

CCC(C(=O)O)C(C)(C)C (stereo not drawn)
inactive: [1] 6.8% | [2] 0.55% | [3] 1.8% | [4] -4.9% | [5] -0.3% | [6] 9.3%

O=C(NC(=O)c1ccccc1Cl)Nc1ccc(C(O)(C(F)(F)F)C(F)(F)F)cc1
inactive: [1] 53.8% | [2] 53.5% | [3] 58.4% | [4] 68.7% | [5] 34.3% | [6] 61.5%

O=C1CSCc2sccc21
inactive: [1] 37% | [2] 26.1% | [3] 6.55% | [4] -14.4% | [5] 17.3% | [6] 2.95%

N/N=C1\C(Cl)=C(Cl)c2ccccc21
inactive: [1] 6.65% | [2] -6.35% | [3] 10.2% | [4] -11.8% | [5] 2.95% | [6] 8.3%

CCc1ccccc1Cc1ccccc1
inactive: [1] 1.8% | [2] -4.75% | [3] -0.2% | [4] 4.65% | [5] -1.55% | [6] 10.7%

COc1ccc2c(c1)CC/C(=C\C1(Sc3ccccc3)CC1)C2O (stereo not drawn)
inactive: [1] -12.1% | [2] -3.35% | [3] -10.2% | [4] -16.6% | [5] -10.7% | [6] -15.8%

C=C(C)C(O)C(O)c1c(OC)ccc2ccc(=O)oc12 (stereo not drawn)
inactive: [1] -3.65% | [2] -4.25% | [3] -50.7% | [4] 14.1% | [5] -5.55% | [6] -4.4%

C1CCCCC/C2=C(\CCCC1)CSCCCS2
inactive: [1] -25.8% | [2] -19.9% | [3] -16.1% | [4] -14.6% | [5] 0.55% | [6] -36.5%

Nc1nc(Nc2ccccc2)nc(SCc2ccccc2)n1
inactive: [1] 9.7% | [2] 5.45% | [3] -5.5% | [4] -33.5% | [5] 0.15% | [6] 13.7%

O=c1[nH]c2cc(Cl)ccc2nc1/C(=N\Nc1ccccc1)C(O)c1ccc(Cl)c(Cl)c1 (stereo not drawn)
inactive: [1] 11.6% | [2] -4.8% | [3] -9.55% | [4] 24.4% | [5] 17.1% | [6] 19%

CC(C)=CCCC(C)C=O (stereo not drawn)
inactive: [1] -11.6% | [2] -41.2% | [3] -19.4% | [4] 4% | [5] -20.1% | [6] 1.3%

Cc1cc(C(=O)/C=C(\C(=O)c2ccccc2)c2ccccc2)ccc1Cl
inactive: [1] 18.8% | [2] 10.7% | [3] 6.65% | [4] -0.55% | [5] 0.6% | [6] 11.3%

O=P(c1ccccc1)(c1ccccc1)c1ccccc1OCCCO
inactive: [1] 8.3% | [2] 3.2% | [3] 4.35% | [4] 24.8% | [5] 4.4% | [6] 3.15%

Cc1cccc[n+]1CCC(N)=O
inactive: [1] -6.55% | [2] -26.8% | [3] -1.85% | [4] 5.5% | [5] -15.8% | [6] -6.25%

CCCCCC(=O)C(C)(c1nc2nnc(NC(=O)Nc3ccc(Cl)cc3)n2[nH]c1=O)c1nc2nnc(NC(=O)Nc3ccc(Cl)cc3)n2[nH]c1=O
inactive: [1] -42.8% | [2] -21.6% | [3] -24.3% | [4] -45% | [5] -38.8% | [6] -32.5%

CCOC(=O)C(C)(C)C(=O)Nc1ccccc1
inactive: [1] 5.2% | [2] -7.6% | [3] -3.6% | [4] 24.9% | [5] 3.6% | [6] 5.7%

CCNc1ccc2c(c1)C(=O)c1ccccc1-2
inactive: [1] 28.9% | [2] 7.5% | [3] 17.4% | [4] 3.6% | [5] -4.05% | [6] -0.05%

CCC(C)N(C(=O)C(C)Br)C(C)CC (stereo not drawn)
inactive: [1] 2.95% | [2] -9.4% | [3] -19.2% | [4] -39.2% | [5] -10% | [6] 5.9%

Cc1c2oc3c(C)ccc(C(=O)NC4C(=O)NC(C(C)C)C(=O)N5CCCC5C(=O)N(C)CC(=O)N(C)C(C(C)O)C(=O)OC4C)c3nc-2c(C(=O)NC2C(=O)NC(C(C)C)C(=O)N3CCCC3C(=O)N(C)CC(=O)N(C)C(C(C)O)C(=O)OC2C)c(N)c1=O (stereo not drawn) (I: TVP[Sar][NMeT] / II: TVP[Sar][NMeT]; ester I:1-I:C, II:1-II:C; linker I:N-II:N via Actinocin(9to1); configuration not given here)
inactive: [1] 19.4% | [2] -21% | [3] -3.3% | [4] 31.3% | [5] -5.3% | [6] -52.5%

CS(=O)(=O)CCCCCCCCCCS(C)(=O)=O
inactive: [1] 9.45% | [2] 2.45% | [3] -4.35% | [4] -23.7% | [5] 5% | [6] 4.5%

COC(=O)[C@]1(C)CCC[C@@]2(C)[C@H]1CC=C1C=C(C(C)C)CC[C@@H]12
inactive: [1] 50% | [2] 1.15% | [3] 22.8% | [4] 4.6% | [5] -1.95% | [6] 24.4%

Cc1cc(S(=O)(=O)Nc2n[nH]c(N)n2)c(Cl)cc1Cl
inactive: [1] -52% | [2] 1.55% | [3] -56% | [4] -51% | [5] 9.4% | [6] -48.5%

CC1C2CC(C/C2=N/O)C1(C)C (stereo not drawn)
inactive: [1] 19.7% | [2] 19.1% | [3] 36.5% | [4] 29.1% | [5] 11.3% | [6] 21.6%

COC(=O)C(=O)C(C(=O)C(=O)Nc1cccc([N+](=O)[O-])c1)c1nc2ccc(Cl)cc2[nH]c1=O (stereo not drawn)
inactive: [1] 15% | [2] -22.2% | [3] 14.2% | [4] -19.1% | [5] -1.5% | [6] 0.2%

CC1=NN(C(=O)CC(=O)Nc2ccc(C(=O)O)cc2)C(=O)C1N=Nc1ccc(S(N)(=O)=O)cc1 (stereo not drawn)
inactive: [1] -4.7% | [2] -15.8% | [3] -1.5% | [4] -24.3% | [5] 0.55% | [6] -5.95%

O=C1OC(c2cccc(Cl)c2)=N/C1=C\c1ccc(O)cc1
inactive: [1] 15.8% | [2] 9.85% | [3] 15.6% | [4] 8.35% | [5] 1.45% | [6] -3.2%

CCN(CC)Cc1ccc([NH-])c([NH-])c1.CCN(CC)Cc1ccc([NH-])c([NH-])c1.[Cl][Pt+2][Cl].[Cl][Pt+2][Cl].[Cl][Pt+2][Cl]
inactive: [1] 27.4% | [2] 36.6% | [3] 35.6% | [4] 25.6% | [5] 29.2% | [6] 48.5%
